HEK293 viab – GF-AFC viability counterscreen for inhibitors of alpha-synuclein gene (SNCA) expression. 0.12% of 150,000 active. Potency, µM (doses to about 57.1 µM), inactives show top-dose activity change, negative = cytotoxicity, most hits filed as cytotoxic. HEK-293-SNCA-luc viability, GF-AFC fluorescence, 24 h;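 further: potency means the concentration at half of the fitted maximal effect; 0% = DMSO-treated cells and -100% = medium-only wells without cells; nearly all actives have a fitted effect of over 30% in size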
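Cytotoxicity counterscreen: after 24 h compound treatment of genome-edited SNCA-luciferase HEK-293 cells, live-cell protease substrate GF-AFC read by fluorescence after 30 min; activity scaled between DMSO (0%) and medium-only (-100%), curves Hill-fitted.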
KDM5B inhibitor – Primary screen for KDM5B Histone Demethylases FDH-coupled qHTS | Potency, µM (highest dose often 57.7 µM), hits mostly inhibitors | Lysine-specific demethylase 5B (Homo sapiens), Q9UGL1 | KDM5B demethylase, FDH-coupled NADH fluorescence (FDH is formaldehyde dehydrogenase) | 2.6% of 220,000 active; further: potency means the concentration at half of the fitted maximal effect; 0% is about no effect; nearly all actives have a fitted effect of over 70% in size
Target sequence (Q9UGL1 whole entry, looked up): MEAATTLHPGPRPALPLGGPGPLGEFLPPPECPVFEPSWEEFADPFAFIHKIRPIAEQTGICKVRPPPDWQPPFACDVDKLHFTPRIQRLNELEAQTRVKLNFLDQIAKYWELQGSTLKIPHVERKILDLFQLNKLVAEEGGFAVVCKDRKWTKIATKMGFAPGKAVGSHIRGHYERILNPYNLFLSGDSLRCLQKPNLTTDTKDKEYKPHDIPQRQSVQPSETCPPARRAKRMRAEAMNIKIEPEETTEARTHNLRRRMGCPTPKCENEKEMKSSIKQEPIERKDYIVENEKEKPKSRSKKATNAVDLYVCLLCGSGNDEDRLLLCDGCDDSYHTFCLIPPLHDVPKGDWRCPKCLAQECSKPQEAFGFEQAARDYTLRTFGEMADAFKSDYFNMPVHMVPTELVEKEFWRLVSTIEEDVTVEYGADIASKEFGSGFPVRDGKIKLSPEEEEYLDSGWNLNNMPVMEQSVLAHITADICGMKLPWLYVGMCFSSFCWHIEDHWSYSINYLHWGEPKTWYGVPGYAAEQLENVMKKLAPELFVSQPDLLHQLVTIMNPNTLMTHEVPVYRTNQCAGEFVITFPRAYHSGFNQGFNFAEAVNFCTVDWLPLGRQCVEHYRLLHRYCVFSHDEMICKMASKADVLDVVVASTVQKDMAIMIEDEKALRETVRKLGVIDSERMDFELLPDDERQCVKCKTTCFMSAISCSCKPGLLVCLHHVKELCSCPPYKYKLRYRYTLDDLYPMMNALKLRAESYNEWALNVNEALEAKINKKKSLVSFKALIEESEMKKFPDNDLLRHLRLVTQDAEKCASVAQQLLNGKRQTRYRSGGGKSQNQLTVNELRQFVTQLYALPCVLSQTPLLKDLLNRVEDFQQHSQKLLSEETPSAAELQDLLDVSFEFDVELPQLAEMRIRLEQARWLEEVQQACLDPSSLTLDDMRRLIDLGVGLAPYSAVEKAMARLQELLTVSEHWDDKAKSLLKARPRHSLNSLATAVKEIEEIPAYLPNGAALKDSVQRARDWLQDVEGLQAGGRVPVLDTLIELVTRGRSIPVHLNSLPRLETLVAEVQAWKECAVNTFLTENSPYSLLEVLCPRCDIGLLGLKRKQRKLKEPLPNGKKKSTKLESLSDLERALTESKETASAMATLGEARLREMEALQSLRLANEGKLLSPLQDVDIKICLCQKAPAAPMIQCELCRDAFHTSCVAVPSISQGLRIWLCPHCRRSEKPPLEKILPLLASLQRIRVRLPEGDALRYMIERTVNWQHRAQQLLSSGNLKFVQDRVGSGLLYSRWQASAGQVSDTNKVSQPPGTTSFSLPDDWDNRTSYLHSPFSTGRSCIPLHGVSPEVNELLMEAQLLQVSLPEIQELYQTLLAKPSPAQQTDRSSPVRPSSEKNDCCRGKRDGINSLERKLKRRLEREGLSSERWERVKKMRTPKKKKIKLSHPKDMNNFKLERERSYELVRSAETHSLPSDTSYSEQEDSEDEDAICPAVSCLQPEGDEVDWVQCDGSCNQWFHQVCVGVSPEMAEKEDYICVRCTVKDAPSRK
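qHTS format, multiple compound concentrations. Buffer 50 mM HEPES pH 7.5/0.01% Tween-20; 200 nM KDM5BΔAP final; 10 min compound preincubation; substrate-mix levels 12.5 µM peptide, 25 µM α-KG, 0.25 mM NAD⁺; 30 min RT; ΔRFU.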
IP6K1 inh – Primary qHTS assay for small molecule inhibitors of Inositol hexaphosphate kinase 1 (IP6K1); IP6K1 kinase, ADP-Glo luminescence, 2 h; active compounds read low; AID 1645851, 2021; Inositol hexakisphosphate kinase 1 (Homo sapiens), Q92551; activity change, % (series mostly up to about 58 µM); 0.81% of 140,000 active; in the data active means activity change below about -25%; further: on the % scale 0 is the no-effect control and ±100 the full control effect
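ADP-Glo luminescence measures ADP made by human IP6K1 during a 2 h RT reaction with ATP/IP6 (mix at 1.3 mM/130 uM); top library doses 57.5 and 19.1 uM final.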
SNCA expr inh – Primary qHTS assay for inhibitors of alpha-synuclein gene (SNCA) expression. HEK-293 SNCA-luciferase knock-in, luminescence, 24 h. Potency, µM (series often up to 57.2 µM), inactives show top-dose activity change, negative = inhibition, most hits filed as inhibitors. 0.17% of 140,000 active;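 further: potency means the concentration at half of the fitted maximal effect; plate controls were DMSO cells for no effect and cell-free wells for full effect; nearly all actives have a fitted effect of over 45% in size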
* = called active by the depositor; i = inactive; ? = inconclusive; · = no result shown; [ ] = dose if it differs, or a comment. Rows were chosen to be rich in hits. Some 3% of all compounds tested hit in one or more screens of this group. Unless noted, the call rests on the fitted dose curve; in most records, active means well fitted curve in the direction sought with a large enough effect; inconclusive means small, poorly fitted or top-dose-only effect, or another doubt; inactive means no such curve, though single readings can be large; an effect the other way counts as inactive or inconclusive.

SMILES | HEK293 viab | KDM5B inhibitor | IP6K1 inh | SNCA expr inh
Cc1cnc2c(C(=O)N[C@H](C3CCNCC3)C3CC(O)C3)cnn2c1 (stereo not given in full) | 8.4% | 31.6µM* | -1.3 | -12.5%
CNC(=O)c1cc(C2CC2)nc2c1c(C1CCCN([S+](=O)([O-])c3ccccc3)C1)nn2C (stereo not given) | · | · | -4.4 | ·
CN(C)C[C@@H]1CN(c2ccncn2)C[C@H]1NC(=O)NC1CCCCC1 | 12.4% | i | -2.4 | 3.7%
O=C(NC1CCN(c2cc(-c3cccs3)[nH]n2)C1)c1ccc(F)c(F)c1 (stereo not given) | -8.7% | 12.6µM* | -4.4 | 2.6%
COc1ccc(CNC(=O)c2cc(-c3ccc(F)cc3)nc3c2cnn3C)cc1 | · | · | -11.4 | ·
COc1cc(Cl)c(C)cc1NC(=O)Cn1ccn2nc(-c3ccccc3)c(CO)c2c1=O | 3.5% | 15.8µM* | 10.0 | -1.6%
CC(=O)NNC(=S)NCC(C)C | · | i | · | ·
CN(c1ccccc1)c1ccc2nnc(-c3cc(C(=O)NCc4ccncc4)ccn3)n2n1 | -6.7%[87.6 µM] | 31.6µM* | -0.3 | 15.9%[87.6 µM]
COc1cccc(-c2cc(C(=O)NCCCNC(=O)OC(C)(C)C)c3cnn(C)c3n2)c1 | · | · | 8.0 | ·
Cc1ccc(-n2c(C3CCN(C(=O)c4ccc(F)c(F)c4)CC3)n[nH]c2=O)cc1 | -10.9% | i | -14.7 | 19.1%
O=C(CCc1ccccc1)N1CCCN(c2cc(-c3ccc(Cl)cc3)[nH]n2)CC1 | -6.5% | ? | 2.5 | 2.9%
CCN(CC)c1cc(CCC(=O)N(C)Cc2ccccc2)ccn1 | 0.3% | 22.4µM* | 17.9 | -23.3%
Cc1cc(F)ccc1-c1cccc(COc2cnc3c(ccn3CC(=O)O)c2)c1 | -1.6%[87.6 µM] | ? | -21.0 | 4.4%[87.6 µM]
CCN(CC)S(=O)(=O)c1ccc(-c2csc(=Nc3cccc(C(F)(F)F)c3)n2Cc2ccc3c(c2)OCO3)cc1 | 7.2% | ? | -4.4 | -0.8%
O=C(NC1CC1)c1nc(-c2ccc(Cl)cc2Cl)c2ccccn12 | 2.2% | 28.2µM* | 2.0 | 9.3%
C=C(C)C(=O)OC1CC2(C)OC(=CC2=O)C(=C)CC2OC(=O)C(=C)C12 (stereo not given) | 11.7µM* | · | -10.9 | ·
CC(=O)C(C)=O | 0.4% | · | · | 4.4%
CNS(=O)(=O)CCNc1nc(-c2ccccn2)nc2c1c(C)nn2C | 4.2% | 22.4µM* | -1.8 | -10.5%
O=[S+]([O-])(c1cccnc1)c1nnn2c1nc(N1CCCCC1)c1ccccc12 | 6.5% | i | -0.4 | 11.5%
Cc1nn2c(c1-c1ccccc1C(C)C)N(CCC(C)C)CCC2 | ? | 17.8µM* | -1.7 | ?
CN1CCC2(C1)CN(Cc1ccccc1)c1ccc(C(=O)NC3CC3)cc12 (stereo not given) | 8.4%[87.6 µM] | 35.5µM* | -3.7 | -10.1%[87.6 µM]
O=C(CSc1c2c(nc3ccccc13)CCC2)Nc1cccc(C(F)(F)F)c1 | · | i | · | ·
COc1ccc(-c2cc(C(=O)NCC(C)C)c3cnn(C)c3n2)cc1 | 1.2%[87.6 µM] | · | 3.5 | -4.2%[87.6 µM]
COc1ccc(OCC(O)CN2CCC(=O)N(C3CC3)Cc3ccccc32)cc1 (stereo not given) | · | · | 9.8 | ·
O=C(NCc1ccccc1)c1ccc2nccn2c1 | -2.1%[87.6 µM] | · | 8.2 | 171.6%[87.6 µM]
SMILES | HEK293 viab | KDM5B inhibitor | IP6K1 inh | SNCA expr inh
CCCS(=O)(=O)N1CC[C@@H](CC(=O)O)[C@@H](CC2=NCCc3cc(OC)ccc32)C1 | -0.1%[87.6 µM] | 31.6µM* | -1.6 | -2.1%[87.6 µM]
O=C(CC1C(=O)NCCN1Cc1ccc(-c2ccccc2)cc1)NC(CO)CO (stereo not given) | 0.9% | 20µM* | 20.7 | -7.2%
O=C(NCc1ccc(Cl)cc1)c1ccnc2[nH]ccc12 | 0.2%[87.6 µM] | 28.2µM* | 3.9 | 24.3%[87.6 µM]
CC(=O)N1CCN(c2nc(-c3c(C)noc3C)cc3c2cc(-c2ccccc2)n3C)CC1 | 3.2%[87.6 µM] | 39.8µM* | -2.4 | -0.7%[87.6 µM]
COc1ccccc1N1CCN(C(=O)Cn2cccc2-c2nc(-c3ccc(F)cc3)no2)CC1 | -2.6% | ? | 1.8 | -13.4%
C=C(C)Cn1c(NCCCOCC)nc2c1c(=O)n(C)c(=O)n2C | · | i | · | ·
CNc1c(NC(=O)C2CC(=O)N(c3ccc(C)cc3)C2)c(=O)oc2ccccc12 (stereo not given) | · | i | · | ·
CCc1ccc(C(=O)NC(C)C2CC3CCC2C3)s1 (stereo not given) | · | i | · | ·
CCOCCNC(=O)C1CCCN1Cc1cccc(-c2ccc(C)c(Cl)c2)c1 (stereo not given) | · | · | 17.2 | ·
O=C(NCc1ccc(F)cc1)[C@@H]1CCCN1c1nccc(Nc2ccccc2Cl)n1 | -7.2%[12.5 µM] | · | -0.3 | 7.8%
CC1=C(C(=O)OC(C)(C)C)C(c2ccccc2Cl)NC(=S)N1 (stereo not given) | · | i | · | ·
COc1ccccc1Nc1ccnc(N2CCC(C(=O)NCc3cccc(C(F)(F)F)c3)CC2)n1 | ? | · | 25.9 | ?
COCCn1cnc2ccc(-c3cccc(C)c3)nc2c1=O | 6.0%[87.6 µM] | 39.8µM* | 5.1 | -7.3%[87.6 µM]
O=C(NCCNC(=O)c1ccc(Cl)nc1)c1ccc(-c2cccc(C(F)(F)F)c2)cc1 | · | · | 2.5 | ·
O=C1CC2(CCN(S(=O)(=O)c3ccccc3)CC2)Oc2ccccc21 | 7.3% | 28.2µM* | 18.7 | 10.4%
O=C1c2cc(N3CCOCC3)nc(-c3ccccc3)c2CN1Cc1ccccc1 | 0.4%[87.6 µM] | 31.6µM* | 10.8 | ?
CCCCNC(=O)Cc1csc2nc(C)c(-c3cc(C)n(-c4ccc(C)cc4C)n3)c(=O)n12 | -18.1% | ? | 1.8 | -6.8%
C=CCO[C@@H]1C[C@H]2C(=O)Nc3ccc(-c4ccccc4)cc3C(=O)N2C1 | -20.4%[87.6 µM] | i | 4.8 | -18.8%[87.6 µM]
O=C(Nc1ccc(Cl)cc1)c1cc2n(n1)CC(c1ccc(Cl)cc1)OC2 (stereo not given) | 5.4% | 31.6µM* | -7.7 | -7.4%
COc1ccc(C(=O)N2C[C@@H]3C[C@H](C2)c2ccc(-c4ccc5ccccc5c4)c(=O)n2C3)cc1 | -2.5% | 28.2µM* | 3.9 | -23.2%
Cc1nn2c(c1-c1ccccc1N1CCCC1)N(C(=O)COc1ccccc1)CCC2 | ? | 20µM* | 17.5 | ?
CCCn1nccc1C(=O)NCc1cccnc1Oc1ccc(C)nc1 | 0.4% | 31.6µM* | -14.4 | -2.9%
O=C(N[C@H](C1CCNCC1)C1CC(O)C1)c1cccc(=O)[nH]1 (stereo not given in full) | 3.5% | 22.4µM* | 6.4 | -5.6%
N#Cc1cccc(NC(=O)O[C@@H]2CO[C@H]3[C@@H]2OC[C@@H]3Nc2nccc(-c3cccc(F)c3)n2)c1 | ? | 6.31µM* | 2.2 | ?
O=C1Nc2ccc(-c3ccco3)cc2C(=O)N2CCN(C(=O)NC3CCCCC3)C[C@H]12 | 2.0%[87.6 µM] | 28.2µM* | -15.4 | -3.2%[87.6 µM]
COc1ccccc1-c1nnc2n1C(C(=O)NCCc1ccc(Cl)cc1)CC2 (stereo not given) | 10.5% | i | 9.6 | 31.7%
Cc1cc(C)cc(N2CC(c3nc4ccccc4n3CCN3CCOCC3)CC2=O)c1 (stereo not given) | · | i | · | ·
CNC(=O)c1cc(-c2ccc(OC)c(OC)c2)cc2c1OCCN2Cc1cccnc1 | -4.9%[87.6 µM] | 31.6µM* | -24.1 | 61.7%[87.6 µM]
N[C@@H](CO)c1nc(C2CCOCC2)nn1-c1ccccc1F | 0.0% | 25.1µM* | 3.7 | 15.7%

Source: PubChem BioAssay
